Values joined by “and” are separate entries in the source; they are usually repeats but may differ in a detail not shown here. Equal values may be shown once. Inconclusive results are not listed. Some structures have more than one record in an assay (separate samples or runs), and their calls can disagree. Active and inactive are the calls of the source. Rule for the calls, unless noted: active = hit-call score of the fitted dose curve at least 0.9, where 1 is the maximum; inactive = score below 0.9.
Experiments:
[1] = CCTE_Shafer_MEA_dev_per_burst_interspike_interval: CCTE's Neural Network Formation Assay for Burst Interspike Interval, Shafer Lab (AID 2284044);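 for AC50: potency for a decrease of within-burst interspike interval below DMSO level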
Outline: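 Readout is the average time between spikes inside single-electrode bursts, taken as a well mean across bursting electrodes. Cortical neurons from rat developed networks on MEA plates under continuous 12-day exposure; recordings on days 5, 7, 9 and 12 were integrated by trapezoidal AUC.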

[2] = CCTE_Shafer_MEA_dev_burst_duration_mean: CCTE's Neural Network Formation Assay for Mean Burst Duration, Shafer Lab (AID 2284045);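 for AC50: curve fitted for loss meaning shorter burst duration than DMSO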
Outline: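 Network-formation assay in primary rat cortical neurons; treatment spans twelve days of development. Mean burst duration per well is integrated by trapezoidal AUC and fitted in the loss-of-signal direction against DMSO baseline.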

[3] = CCTE_Shafer_MEA_dev_interburst_interval_mean: CCTE's Neural Network Formation Assay for Mean Interburst Interval, Shafer Lab (AID 2284046);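 note: well-mean interburst interval of bursting electrodes as AUC over four recording days; curve fitted for decrease in interburst interval relative to DMSO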
Outline: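 Developing rat cortical networks on 48-well MEAs receive compound from the day of plating. Burst intervals from each active electrode are averaged per well, and AUC over the recording days is fitted in the negative direction against DMSO.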

[4] = CCTE_Shafer_MEA_dev_inter_network_spike_interval_mean: CCTE's Neural Network Formation Assay for Mean Inter-network Spike Interval, Shafer Lab (AID 2284047);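 for AC50: potency for a decrease in mean inter-network spike interval below DMSO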
Outline: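 Rat cortical cultures, 1.5 x 10^5 cells/well on 48-well MEA plates; continuous exposure days 0–12, medium and compound refreshed DIV 5, 9. Mean time between consecutive network-spike peaks; AUC across DIV 5/7/9/12; DMSO baseline, negative fitting direction.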

[5] = CCTE_Shafer_MEA_dev_network_spike_number: CCTE's Neural Network Formation Assay for Number of Network Spikes, Shafer Lab (AID 2284048);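 for AC50: fit as a loss of signal meaning fewer network spikes than DMSO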
Outline: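 Extracellular recordings from 16-electrode wells track network formation in rat cortical cultures under continuous treatment from plating. The endpoint is network spike number, expressed as AUC across DIV 5–12 relative to DMSO vehicle.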

[6] = CCTE_Shafer_MEA_dev_network_spike_peak: CCTE's Neural Network Formation Assay for Mean Number of Electrodes in Network Spike, Shafer Lab (AID 2284049);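 for AC50: fitted for loss of signal meaning fewer electrodes in network spikes than DMSO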
Outline: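 Continuous 12-day exposure of rat cortical cultures, starting at plating, on MEA plates. Endpoint: electrodes participating in network-spike peaks, AUC across DIV 5–12, DMSO as negative control.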

[7] = CCTE_Shafer_MEA_dev_spike_duration_mean: CCTE's Neural Network Formation Assay for Mean Spike Duration, Shafer Lab (AID 2284051);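 note: mean network spike duration pooled as area under curve over DIV 5 to 12 recordings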;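 for AC50: potency for a decrease in mean network spike duration versus DMSO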
Outline: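 Readout is the average length of network spikes, clustered firing across electrodes, summed over DIV 5, 7, 9 and 12 as area under the curve. Neurons from rat cortex developed networks on MEA plates under continuous 12-day exposure.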

[8] = CCTE_Shafer_MEA_dev_network_spike_duration_std: CCTE's Neural Network Formation Assay for Standard Deviation of Network Spike Duration, Shafer Lab (AID 2284052);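 note: area under curve of spike duration SD across recording days 5 to 12; hits are decreases in network spike duration SD versus DMSO vehicle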
Outline: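 Read-out is the trapezoidal area-under-the-curve across recordings made on days 5, 7, 9 and 12, fitted in the negative direction against DMSO baseline. Neurons were primary rat cortical cells treated from day 0, with treatment renewed at each feed.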

[9] = CCTE_Shafer_MEA_dev_per_network_spike_spike_number_mean: CCTE's Neural Network Formation Assay for Mean Number of Spikes in a Network Spike, Shafer Lab (AID 2284053)
Outline: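 Continuous twelve-day exposure of developing rat cortical networks grown over 16 microelectrodes per well; spontaneous firing is captured at four time points, and the per-network-spike spike number is integrated over development by trapezoidal AUC.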

[10] = CCTE_Shafer_MEA_dev_per_network_spike_spike_percent: CCTE's Neural Network Formation Assay for Percent of Spikes in a Network Spike, Shafer Lab (AID 2284054)
Outline: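 Developing networks of rat cortical neurons are dosed at day 0 and recorded extracellularly four times up to day 12. The endpoint is the area under the curve of percent spikes in network spikes, fitted in the negative direction relative to DMSO.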

[11] = CCTE_Shafer_MEA_dev_LDH: CCTE's Lactate Dehydrogenase Assay for Cytotoxicity in the Neural Network Formation Assay, Shafer Lab (AID 2284068; active = hit-call score of the fitted dose curve at least 0.9, where 1 is the maximum;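 note: exposure for twelve days from plating with re-dosing on DIV 5 and 9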)
Outline: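 Cytotoxicity companion to network-formation recordings: rat cortical neurons received compound over 12 days of development, re-dosed at DIV 5 and 9 feeds. Viability was inferred from LDH enzyme activity relative to DMSO.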

[12] = CCTE_Shafer_MEA_acute_AB: CCTE's Alamar Blue Assay for Cytotoxicity in the Neural Acute Assay, Shafer Lab (AID 2284069; active = hit-call score of the fitted dose curve at least 0.9, where 1 is the maximum;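 note: active compounds lower the viability signal compared with DMSO wells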)
Outline: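 Metabolic activity in chemically exposed rat cortical neurons (MEA cultures, day 13/15 post-plating) measured via CellTiter Blue resazurin reduction, 544/590 nm fluorescence; fitted relative to DMSO, with signal loss indicating reduced viability.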

[13] = CCTE_Shafer_MEA_dev_AB: CCTE's Alamar Blue Assay for Cytotoxicity in the Neural Network Formation Assay, Shafer Lab (AID 2284083; active = hit-call score of the fitted dose curve at least 0.9, where 1 is the maximum;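 note: twelve days of exposure from plating with re-dosing on DIV 5 and 9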)
Outline: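 Fluorescent resazurin reduction serves as the viability read-out, with DMSO as negative control and baseline. Cells were primary rat cortical neurons grown on MEA plates and dosed from day 0 to day 12, treatment renewed on DIV 5 and 9.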

[14] = CCTE_Shafer_MEA_dev_mutual_information_norm: CCTE's Neural Network Formation Assay for Mutual Information Normalization, Shafer Lab (AID 2284091);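 for AC50: mutual information between electrodes summarised as area under curve across four recording days; potency is for a decrease in mutual information relative to DMSO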
Outline: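 Exposure of primary rat cortical neurons began at plating and ran to DIV 12, with full media and treatment renewal after DIV 5 and 9 recordings. Mutual information AUC (DIV 5–12) was analysed for loss versus DMSO.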

[15] = CCTE_Shafer_MEA_dev_correlation_coefficient_mean: CCTE's Neural Network Formation Assay for Mean Correlation Coefficient, Shafer Lab (AID 2284093);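 for AC50: well mean pairwise spike train correlation integrated as AUC over recording days 5 to 12; potency fitted for loss of correlation relative to DMSO vehicle wells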
Outline: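 Read-out: well-mean correlation coefficient of spike trains between electrode pairs, collapsed over four recording days as trapezoidal area-under-the-curve. Developing rat cortical neuron networks grown on MEAs received test chemical continuously from plating.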

DIO2 (gene 1734) = assay: CCTE_GLTED_hDIO2: CCTE's human Deiodinase 2 (DIO2) Inhibition Assay, Great Lakes Toxicology and Ecology Division (GLTED) Lab (AID 2284050; active = hit-call score of the fitted dose curve at least 0.9, where 1 is the maximum)
Outline: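 Inhibition is judged by reduced iodide release: uninhibited human DIO2 frees iodide from substrate over 3 h, measured afterward by Sandell-Kolthoff colorimetry. Iodinated chemicals or nitrite, iron and thiocyanate may interfere.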

DIO3 (gene 1735) = assay: CCTE_GLTED_hDIO3: CCTE's human Deiodinase 3 (DIO3) Inhibition Assay, Great Lakes Toxicology and Ecology Division (GLTED) Lab (AID 2284055; active = hit-call score of the fitted dose curve at least 0.9, where 1 is the maximum;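 note: potency is for inhibition seen as loss of released iodide signal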)
Outline: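 Human type 3 deiodinase, expressed via adenovirus system, was exposed to test chemicals for 3 hours in a cell-free format. Released iodide was then determined spectrophotometrically by Sandell-Kolthoff; plates ran in triplicate.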

[16] = CCTE_Shafer_MEA_acute_LDH: CCTE's Lactate Dehydrogenase Assay for Cytotoxicity in the Neural Acute Assay, Shafer Lab (AID 2284086; active = hit-call score of the fitted dose curve at least 0.9, where 1 is the maximum;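 note: active means LDH release rises above DMSO vehicle level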)
Outline: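 Medium collected from MEA wells of primary rat cortical cultures (DIV 13 or 15) immediately after 40 min chemical exposure is assayed spectrophotometrically for lactate dehydrogenase activity. Endpoint fitted in positive direction versus DMSO.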

Measured: AC50

CNC(=O)ON=CC(C)(C)SC
active: [9] 549 nM
inactive: [1] | [2] | [3] | [4] | [5] | [6] | [7] | [8] | [10] | [11] | [12] | [13] | [14] | [15]

CCCN(CCC)c1c([N+](=O)[O-])cc(S(N)(=O)=O)cc1[N+](=O)[O-]
active: DIO2 (gene 1734) 141 µM | DIO3 (gene 1735) 160 µM
inactive: [12] | [16]

C=CC1(C)OC(=O)N(c2cc(Cl)cc(Cl)c2)C1=O (stereo not given)
inactive: [1] | [2] | [3] | [4] | [5] | [7] | [8] | [9] | [10] | [11] | [13] | [14]
active: [6] 50 µM | [15] 50 µM

CCOC(=O)CC(SP(=S)(OC)OC)C(=O)OCC (stereo not given)
active: [1] 3.72 µM | [3] 16.8 µM and 15 µM | [5] 11.7 µM | [6] 14.2 µM and 8.93 µM | [7] 13.1 µM and 4.76 µM | [8] 13.3 µM | [9] 13 µM and 8.1 µM | [10] 11 µM and 3.69 µM | [11] 19.9 µM and 24.6 µM | [13] 22.9 µM and 25.1 µM | [14] 7.87 µM and 3.88 µM | [15] 12.7 µM and 22.6 µM
inactive: [1] | [2] | [4] | [5] | [8]

N#CC(CCc1ccc(Cl)cc1)(Cn1cncn1)c1ccccc1 (stereo not given)
inactive: [12] | [16]

Oc1ccccc1-c1ccccc1
active: DIO2 (gene 1734) 38.2 µM | DIO3 (gene 1735) 89.4 µM

COC(=O)N(OC)c1ccccc1COc1ccn(-c2ccc(Cl)cc2)n1
active: [1] 269 nM and 50 nM | [2] 129 nM | [3] 264 nM and 13.7 nM | [4] 128 nM | [5] 0.0669 µM | [6] 72.5 nM and 15.9 nM | [7] 88.7 nM and 9.7 nM | [8] 0.0788 µM | [9] 82.2 nM and 11 nM | [10] 157 nM and 13.6 nM | [11] 54.7 nM and 5.99 nM | [13] 120 nM and 25.3 nM | [14] 57.3 nM and 9.62 nM | [15] 161 nM and 10.2 nM
inactive: [2] | [4] | [5] | [8] | [12] | [16]

CCCCC(CC)COC(=O)c1ccccc1C(=O)OCC(CC)CCCC (stereo not given)
active: [1] 9.06 µM | [2] 3180 nM | [3] 12.6 µM | [5] 2.32 µM and 12.8 µM | [6] 15 µM and 423 nM and 8.09 µM | [7] 9.35 µM and 4.75 µM | [8] 3.05 µM | [9] 6.42 µM and 4.63 µM | [10] 7.71 µM and 22.4 µM | [11] 11.3 µM | [13] 12.4 µM | [14] 1.59 µM and 2.77 µM | [15] 5.5 µM and 7.56 µM
inactive: [1] | [2] | [3] | [4] | [5] | [7] | [8] | [9] | [10] | [11] | [13] | [14] | [15]

CO/C=C(/C(=O)OC)c1ccccc1Oc1cc(Oc2ccccc2C#N)ncn1
inactive: [12] | [16]
active: [1] 2.3 µM and 2.54 µM | [2] 1.55 µM and 2.03 µM | [3] 2.29 µM and 1.06 µM | [4] 1.64 µM and 17 nM | [5] 948 nM and 767 nM | [6] 1.48 µM and 1.44 µM | [7] 1.08 µM and 874 nM | [8] 840 nM and 974 nM | [9] 1.49 µM and 1.1 µM | [10] 1.83 µM and 433 nM | [11] 507 nM and 1.41 µM | [13] 1.73 µM and 2.19 µM | [14] 1.11 µM and 985 nM | [15] 1.57 µM and 574 nM

CCCC1COC(Cn2cncn2)(c2ccc(Cl)cc2Cl)O1 (stereo not given)
inactive: [12] | [16]

CCOP(=S)(OCC)SCn1c(=O)oc2cc(Cl)ccc21
inactive: [12] | [16]

CCNc1nc(Cl)nc(NC(C)C)n1
active: DIO3 (gene 1735) 21.7 µM
inactive: [1] | [2] | [3] | [4] | [5] | [6] | DIO2 (gene 1734) | [7] | [8] | [9] | [10] | [12] | [14] | [15]
